According to PubChem BioAssay AID488890 (Southern Research Specialized Biocontainment Screening …, 2010):
About 1,300 (0.41%) of roughly 320,000 compounds were called active. Roughly 3% stayed inconclusive and do not appear here. The rule behind the calls is not given here. These entries were drawn from the full list. Entries with a potency or affinity are not part of this list.

Assay: growth inhibition of non-replicating M. tuberculosis (AID 488890);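 note: plate controls were DMSO cells for no effect and high antibiotic wells for full effect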
Details: Mycobacterium tuberculosis non-replicating, at 25 µM, stronger effect = higher value

Structure (SMILES)	inhibition
COc1ccc(C(CNC(=O)c2cccc(S(=O)(=O)NCc3ccccc3)c2)N(C)C)cc1 (stereo unspecified)	-0.497%
O=C(NCc1ccc2c(c1)OCO2)c1ccc(Br)s1	70.4%
O=C(NCc1ccc2c(c1)OCO2)c1c(Cl)cccc1Cl	3.82%
CC(C)(C)OC(=O)[C@H](Cc1ccccc1)NC(=O)c1nc[nH]c1C(=O)N1CCNCC1	9.16%
Cc1ccc(NC(=O)C2(c3ccc([N+](=O)[O-])cc3)CCCC2)cc1	56.9%
CCOC(=O)C1CCN(c2c(-c3ccccc3)c3cc(Cl)ccc3[nH]c2=O)CC1	-6.2%
CN(Cc1ccccc1)C(=O)c1[nH]cnc1C(=O)N[C@@H](Cc1ccccc1)C(=O)OC(C)(C)C	57.5%
CC(C)Cc1cc(C(=O)Nc2ccc3c(c2)OCO3)no1	79%
COc1ccc(NC(=O)c2cc(CC(C)C)on2)cc1OC	27.3%
CC(C)Cc1cc(C(=O)Nc2cc(Cl)ccc2Cl)no1	75.3%
CSc1ccccc1NC(=O)c1cc(CC(C)C)on1	77.5%
COc1ccc(NC(=O)c2ccc(NC(=O)c3cccs3)cc2)cc1	17.2%
Cc1ccc(S(=O)(=O)N(C)/N=C2/C(=O)N(CC(=O)O)c3ccccc32)cc1	-9.17%
CC/C(=N\NC(=O)Nc1ccccc1)c1c(O)n(Cc2ccccc2)c(=O)[nH]c1=O	0.07%
O=C(/C=C/c1ccc(Br)cc1)Nc1ccc(S(=O)(=O)Nc2ncccn2)cc1	21.5%
CCOc1ccccc1NC(=O)CCS(=O)(=O)c1cccs1	1.98%
C/C(=N\NC(=O)c1cccc(Br)c1)c1ccc(Br)cc1	5.12%
CCC(CC)=NNC(=O)c1ccccc1OCc1ccc(F)cc1	1.96%
C/C(=N/NC(=O)c1ccccn1)c1ccc(O)cc1	65.9%
C/C(=N/NC(=O)c1ccncc1)c1c[nH]c2ccccc12	52.8%
C/C(=N/NC(=O)c1ccccn1)c1c[nH]c2ccccc12	53%
C/C(=N\NC(=O)c1ccccn1)c1ccc(Cl)cc1	65.9%
O=C(NCc1ccccn1)c1ccccc1OCc1ccc(F)cc1	-9.24%

Structure (SMILES)	inhibition
C/C(=N\NC(=O)c1cccc(Br)c1)c1cccnc1	-8.7%
CC(=O)NC(c1ccc(C(C)C)cc1)c1c(O)ccc2ccccc12 (stereo unspecified)	-3.1%
Cc1cc(C)c(S(=O)(=O)N2CCCC(C(=O)N3CCCC3)C2)c(C)c1 (stereo unspecified)	-5.37%
CCn1c(=O)n(CC)c2cc(NS(=O)(=O)c3ccccc3)ccc21	5.29%
COC(=O)c1c(-c2cccnc2)csc1NC(=O)c1cc(C)on1	39.4%
CC(C)c1ccc(NC2CCCN(C(=O)CCc3cnn(C)c3)C2)cc1 (stereo unspecified)	-5.85%
CC(=O)c1sc(NC(=O)CN2C(=O)CCC2=O)nc1C	-3.51%
O=c1cc([O-])[n+]2c3n1CCCN3CCC2	-14.7%
COc1cc(C(=O)N/N=C(\C)c2ccccn2)cc(OC)c1OC	36.9%
COc1ccc(C(=O)N/N=C(\C)CC(=O)Nc2ccccn2)cc1OC	-1.08%
CCn1c(SCC(=O)Nc2cc(Cl)ccc2OC)nnc1C1CC1	1.4%
COc1ccc(NC(=O)COc2nc(N(C)C)nc(N(C)C)n2)cc1	-4.63%
COc1ccc(CCC(=O)NC2CCCN(Cc3ccc(Cl)cc3)C2)cc1OC (stereo unspecified)	7.24%
OCC[C@@H]1C[C@@H](O)[C@H](O)[C@@]2(OCCc3ccccc32)O1	-1.04%
COc1cc(OC)cc(C(=O)NNC(=O)C2CCCC2)c1	-10.6%
CC(C)N1CCc2c(sc(NC(=O)c3nc4ccccc4s3)c2C(N)=O)C1	77.9%
CC(=O)N1CCc2c(sc(NC(=O)C3CC3)c2-c2nc3ccccc3s2)C1	12.5%
Cc1cccc(N(CC(=O)NC(C)(C)C)C(=O)CS(=O)CC(=O)Nc2ccc(F)cc2)c1 (stereo unspecified)	-8.34%
COc1ccc(-c2nnc(SCc3ccc(C(=O)O)cc3)n2N)cc1	-5.97%
O=C(CCS(=O)(=O)Cc1ccccc1)Nc1nncs1	60.5%
O=C(CS(=O)(=O)c1ccccc1)Nc1ncc([N+](=O)[O-])s1	-8.38%
COCCSc1nnc(NC(=O)CS(=O)(=O)c2ccccc2)s1	2.87%
Cc1nnc(NC(=O)CCS(=O)(=O)Cc2ccccc2)s1	57.7%

Structure (SMILES)	inhibition
O=C(Cc1csc(Nc2nc(=S)[nH]c3ccccc23)n1)N1CCN(c2cccc(C(F)(F)F)c2)CC1	-8.89%
CC(=O)N(Cc1ccccc1)Cc1nc2sc(C)c(C)c2c(=O)[nH]1	5.06%
O=C(CN1C(=O)CSc2ccc(S(=O)(=O)N3CCOCC3)cc21)NCCCN1CCCCC1	-5.81%
Cc1ccc(S(=O)(=O)CC(=O)Nc2ccc(Cl)cn2)cc1	53.5%
COc1ccc([N+](=O)[O-])cc1/C=N/NC(=O)CNC(=O)c1cccc(F)c1	23.1%
CSc1nc2sc3c(c2c(=O)[nH]1)CCC(C)C3 (stereo unspecified)	-4.35%
CC(C)CCOCc1nc2sc3c(c2c(=O)[nH]1)CCC(C)C3 (stereo unspecified)	27.8%
O=C(Cc1c[nH]c2ccccc12)NCc1ccc(Cl)cc1	12.5%
CC(=O)N[C@@H](Cc1c[nH]c2ccccc12)C(=O)OCc1ccc(C#N)cc1	5.82%
O=C(CCc1c[nH]c2ccccc12)NCc1ccc2c(c1)OCO2	6.21%
O=C(CCc1c[nH]c2ccccc12)NCCc1ccc(Cl)cc1	-0.44%
NC(=O)CCc1c[nH]c2ccccc12	-20.3%
O=C(CCCc1c[nH]c2ccccc12)NCc1ccc2c(c1)OCO2	7.12%
CCOC(=O)CNC(=O)CSc1ncnc2c1nnn2-c1ccc(F)cc1	71.2%
COc1ccc(-c2sccc2C(C)C(=O)O)cc1 (stereo unspecified)	1.98%
CCOc1ccc(S(=O)(=O)NCCC(=O)N2CCN(c3ccccc3O)CC2)cc1	0.02%
Cc1cc(C)nc(NS(=O)(=O)c2ccc(NC(=O)c3ccc(S(=O)(=O)N4CCOCC4)cc3)cc2)n1	14.6%
CCOCC(=O)Nc1nnc(COC)s1	9.42%
CC(=O)c1ccc(N2CCN(S(=O)(=O)c3cc4[nH]c(=O)c(=O)[nH]c4cc3C)CC2)cc1	-6.88%
COc1ccc(/C=N/Nc2nnc(C)n2N)cc1OC	-3.85%
Cc1nnc(N/N=C/c2c(Cl)cccc2Cl)n1N	18.3%
CC1CCN(c2ccc(/C=N/n3nnnc3N)cc2[N+](=O)[O-])CC1	6.33%
NC(=S)N/N=C/c1ccc(-c2ccc([N+](=O)[O-])cc2)o1	63.3%

Structure (SMILES)	inhibition
Cc1nnc(N/N=C/c2cc([N+](=O)[O-])c(N3CCC(C)CC3)cc2N2CCC(C)CC2)n1N	37.3%
CCOc1cc(/C=N/Nc2nnc(C)n2N)ccc1O	2.89%
NC(=O)N/N=C/c1ccc(-c2ccc([N+](=O)[O-])cc2)o1	45.3%
CC(C)(C)c1nnc(N/N=C/c2ccc(Br)cc2)n(N)c1=O	12%
COc1ccc(N(CC(=O)NCCc2ccccc2)C(=O)CCC(=O)Nc2ccccn2)cc1	-3.83%
CC(C)N(CCNC(=O)c1ccc(CS(=O)(=O)c2c(Cl)cccc2Cl)o1)Cc1ccccc1	15.8%
Cc1ccc(S(=O)(=O)N2CCOCC2)cc1C(=O)OCC(=O)N(Cc1ccccc1)C(C)C	0.48%
O=C(CNC(=O)c1cccs1)NCC(=O)OCc1ccc(Cl)cc1	15.7%
CCN(CC)S(=O)(=O)c1ccc(N2CCOCC2)c(NS(=O)(=O)c2ccc(OC)cc2)c1	-8.38%
CCc1nc(NC(C)C)c2oc3ccccc3c2n1	8.44%
Cc1nnc(N/N=C\c2ccc(-c3ccccc3[N+](=O)[O-])o2)n1N	63.6%
Cc1nnc(N/N=C\c2ccc(-c3cccc(C(=O)O)c3)o2)n1N	12.4%
CCOc1cc2c(cc1OCC)C(c1ccc(F)cc1)NCC2 (stereo unspecified)	19.2%
CC(CNC(=O)c1ccc(OC2CCN(Cc3ccccn3)CC2)cc1)Oc1cccnc1 (stereo unspecified)	0.447%
COc1ccc(CNC(=O)CCCc2ccccc2)cc1	1.45%
COc1ccc(CCNC(=O)CCCc2ccccc2)cc1OC	26.3%
CN(CC(=O)Nc1ccc(F)c(F)c1)S(=O)(=O)c1cccc2cccnc12	0.37%
COC(=O)c1ccc(COC(=O)c2cnccn2)cc1	55.1%
O=C(OCc1ccc(Cl)c(Cl)c1)c1cnccn1	4.21%
O=C(COC(=O)c1ccccn1)Nc1ccccc1Cl	3.22%
O=C(OCc1c(Cl)cccc1Cl)c1cnccn1	17.6%
N#Cc1ccc(COC(=O)c2ccccn2)cc1	55.2%
O=C(OCc1c(Cl)cccc1Cl)c1cccnc1Cl	33.3%

Structure (SMILES)	inhibition
O=C(COC(=O)c1ccccn1)Nc1c(Cl)cccc1Cl	8.09%
COC(=O)c1ccc(OC(=O)c2ccccn2)cc1	42%
O=C(c1cccs1)N1CCN(C2CCCCC2)CC1	14.6%
O=C(CSc1nnc(CNC(=O)c2ccccc2F)o1)NCC1CCCO1 (stereo unspecified)	4.55%
Cc1cc(C)c(C)c(C(=O)COC(=O)CNC(=O)CNC(=O)c2ccco2)c1C	6.12%
CN(C)/C=N/c1cc(=O)[nH]c(=O)n1CC1CC1	-0.07%
O=C(COc1ccc2ccccc2c1Br)N1CCCCC1	76.2%
O=C(Oc1c(Cl)cc(Cl)c2cccnc12)N1CCCCC1	22.4%
O=C(Oc1c(Br)cc(Br)c2cccnc12)N1CCCCC1	43.3%
CN1CCN(C(=O)COc2ccc3ccccc3c2Br)CC1	37.4%
O=C(COc1ccccc1F)Nc1c2c(nn1-c1ccccc1)CS(=O)(=O)C2	16.8%
Cc1ccc(OCC(O)Cn2c(N3CCOCC3)nc3c2c(=O)[nH]c(=O)n3C)cc1 (stereo unspecified)	14.4%
COc1cccc(/C=N/N2CCN(c3ccccc3OC)CC2)c1	2.17%
CCCCC[C@@H]1C=C(C(=O)O)[C@H](c2ccc3c(c2)OCO3)N1S(=O)(=O)c1ccc(C)cc1	27.2%
COC(=O)C1ON2OC(C(=O)OC)C(C(=O)OC)C2C1CC(C)=O (stereo unspecified)	-1.62%
Cc1ccc(-c2nnc(C)c(N3CC(C)OC(C)C3)n2)cc1 (stereo unspecified)	2.5%
Cc1ccc(-c2nnc(C)c(N3CCOCC3)n2)cc1	7.79%
CCOC(=O)C1=C(N)OC2=C(C(=O)CC(C)(C)C2)C1c1ccc(C)s1 (stereo unspecified)	64.3%
O=C(COC(=O)c1cccnc1Cl)NCCCc1ccccc1	27.7%
